Laboratory results published in PubChem BioAssay (NCI).
Compounds without any hit were thinned out: in the full panel of roughly 83,000, 20% have a hit.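 Growth was measured after 48 h exposure to one concentration of compound in 96-well plates. Values under 10 count as active.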 A number with no mark means an inactive call. The source made the active and inactive calls.

test system: MOLT-4 leukemia; test: NCI-60 one-dose screen, 48 h (100 = growth as untreated, 0 = no growth, -100 = all killed); settings: 10 µM unless noted

| Compound | growth |
| --- | --- |
| CC(C)(C)C(=O)OCOP(=O)(NCc1ccccc1)C1CCCN(O)C1=O (configuration not stated) | 9.06% (active) |
| CCCc1cc(O)c2c3c(c(=O)oc2c1)CN(C)CC3 | 27% |
| Nc1c(F)cc(-c2nc3cc(F)ccc3[se]2)cc1F | 78.7% |
| Clc1ccc(COC(Cn2ccnc2)c2ccc(Cl)cc2Cl)cc1 (configuration not stated) | -28.4% (active) |
| Fc1ccc2c(c1)c(-c1nc(-c3c[nH]c4ncccc34)cs1)cn2CCCCN1CCCCC1 | -67.7% (active) |
| COc1ccc2nc(NC(=O)COc3cc(/C=C\c4cc(OC)c(OC)c(OC)c4)ccc3OC)sc2c1 | 12.9% |
| Oc1c(CCl)cc(Cl)cc1CCl | 98.4% |
| COc1cc([C@@H]2c3cc4c(cc3[C@H](OC(C)=O)[C@H]3COC(=O)[C@H]23)OCO4)cc(OC)c1OC | 16.7% |
| CCOC(=S)S[C@H]1C[C@@H]2[C@H](CC[C@]3(C)C(=O)CC[C@@H]23)[C@@]2(C)CCC(=O)C=C12 | 110% |
| CC1(C)N=C(N)N=C(N)N1c1ccc(CCC(=O)Nc2ccc(S(=O)(=O)F)cc2)c(Cl)c1 | 33% |
| Cc1c2cc(Cl)c3ccccc3c2c[n+]2ccccc12 | 1.48% (active) |
| COc1cc(NC(C)CCCNC2CN3CCC2CC3)c2ncccc2c1 (configuration not stated) | 74.2% |
| COC(=O)[C@@H](C)C[C@H](Cc1ccccc1)NC(=O)c1csc([C@@H](C[C@H](C(C)C)N(C)C(=O)[C@@H](NC(=O)C23CC(NC(C)=O)(C2)C3)C2CC2)OC(C)=O)n1 | 57.4% |
| CC12CCC3C(CCC4=CC(=O)CCC43CF)C1CCC2=O (configuration not stated) | 106% |
| O=C1OCC2=C1C(c1ccccc1)c1cc3c(cc1N2)OCO3 (configuration not stated) | 21.2% |
| COc1cc(/C=C\c2cc(OC)c(OC)c(OC)c2)cc(N/C=C\C(=O)c2cc(OC)c(OC)c(OC)c2)c1OC | 28.7% |
| Cc1ccc(S(=O)(=O)C(Cl)(Cl)Cl)cc1 | 79.6% |
| c1ccc(COc2ccc3[nH]cc(CCN(Cc4ccccc4)Cc4ccccc4)c3c2)cc1 | 70.7% |
| CCOC(=O)c1c(C)n(Cc2ccccc2)c2cc(CN(C)C)c(O)cc12 | 52.7% |

| Compound | growth |
| --- | --- |
| Clc1ccc(CSC(Cn2ccnc2)c2ccc(Cl)cc2Cl)cc1 (configuration not stated) | 1.87% (active) |
| CCCCCCCCCCCCCCCCCCOc1ccccc1COP(=O)(O)OOCC[N+](C)(C)C | -36.1% (active) |
| CC12CCC3C(C=CC4=C(N)C(=O)CCC43C)C1CCC2=O (configuration not stated) | 57.2% |
| CNC(=O)Oc1ccc(N(C)C)cc1C(C)C | 75.3% |
| C=CC[n+]1ccc(-c2cc[n+](CC=C)cc2)cc1 | 88.8% |
| CCC1CC(O)c2c(O)c3c(c(O)c2C1O)C(=O)c1cccc(O)c1C3=O (configuration not stated) (tested in a mixture with another compound) | -23.3% (active) |
| ClC1=C(Cl)C(Cl)(C2(Cl)C(Cl)=C(Cl)C(Cl)=C2Cl)C(Cl)=C1Cl | -36.7% (active) |
| O=c1[nH]cc(N(CCCl)CCCl)c(=O)[nH]1 | 15.3% |
| Cn1cc(C=O)c2nccnc21 | 101% |
| CN1CC(=O)N(O)C1(C)c1cccnc1 (configuration not stated) | 97.2% |
| CC1=C([Te]c2ccc(O)cc2)C(=O)c2ccccc2C1=O | -17% (active) |
| COC(=O)[C@@H](C)C[C@H](Cc1ccccc1)NC(=O)c1csc([C@@H](C[C@H](C(C)C)N(C)C(=O)[C@@H](NC(=O)[C@H]2CCCCN2C)c2ccc(F)cc2)OC(C)=O)n1 | 8.23% (active) |
| C[C@@H]1O[C@@H](O[C@H]2C[C@@H](O)[C@]3(CO)C4C(CC[C@]3(O)C2)[C@@]2(O)CC[C@H](C3=CC(=O)OC3)[C@@]2(C)C[C@H]4O)[C@H](O)[C@H](O)[C@H]1O (some centres not stated) | -29.4% (active) |
| CC[C@H](C)[C@H](NC(=O)C12CC(NC(C)=O)(C1)C2)C(=O)N(C)[C@H](C[C@@H](OC(C)=O)c1nc(C(=O)N[C@@H](Cc2ccccc2)C[C@H](C)C(=O)OC)cs1)C(C)C | 21.4% |
| CC(=O)/C=C/c1ccc2c(c1)OCO2 | 103% |
| C[CH2][Sn]([Cl])([Cl])[CH2]C.Oc1ccccc1C=NCCN=Cc1ccccc1O | 86.1% |
| CN1CCCCC1C(C)(O)c1ccccc1 (configuration not stated) | 102% |
| COc1ccc2c(c1)c(C1(O)CC(CSC#N)OC1=O)cn2C(=O)c1ccc(Cl)cc1 (configuration not stated) | 93.2% |
